Source: the supplement of paper PMC12350171
Structures can show the parent of a compound that is named as a salt.

Experiments:
Conditions in all cases: 20 µM
[1] = test system: Haemophilus parainfluenzae; assay: growth AUC normalised to DMSO control (fraction of control); higher = less growth inhibition, active = hit call of the paper
In short: (§1)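 After two anaerobic passages, pathogens were added at a starting OD578 of 0.01 to pre-reduced mGAM plates holding compound at 20 μM with 1% DMSO; hemin and NAD were supplemented for Haemophilus parainfluenzae. Sealed with breathable membranes, plates were read at OD578 hourly for 24 h, in three biological replicates. The trapezoidal rule, applied up to the exponential-to-stationary transition, gave the growth-curve AUC, which was normalised to DMSO controls on the same plate.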

[2] = test system: Salmonella enterica typhimurium; assay: as above
In short: as §1

[3] = test system: Shigella flexneri; assay: as above
In short: as §1

[4] = test system: Vibrio cholerae; assay: as above
In short: as §1

[5] = test system: Yersinia pseudotuberculosis; assay: as above
In short: as §1

[6] = test system: P. vulgatus RND KO; assay: growth AUC normalised to DMSO control (median) (fraction of control); higher = less growth inhibition, active = hit call of the paper
In short: (§2)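 Area under the growth curve, calculated by the trapezoidal rule up to entry into stationary phase, was normalised to vehicle wells on the same plate. Strains had been passaged twice overnight without oxygen and then grown in mGAM in 96-well plates from OD578 0.01, each with an approved-drug library compound at 20 μM in 1% DMSO. OD578 was read hourly over 24 h in an anaerobic incubator, and the median of three biological replicates is given.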

[7] = test system: P. vulgatus WT; assay: as above
In short: as §2

[8] = test system: S. enterica typhimurium WT; assay: as above
In short: as §2

[9] = test system: S. enterica typhimurium tolC KO; assay: as above
In short: as §2

Measured: growth AUC normalised to DMSO control
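Wherever growth AUC normalised to DMSO control (median) is given: active when median AUC fell below 0.1.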

C[C@H](N)[C@H](O)c1ccc(O)c(O)c1 [Levonordefrin]
inactive: [1] 1.04 | [2] 1.01 | [3] 1 | [4] 1 | [5] 1.03 | [6] 1.01 | [7] 1.03 | [8] 0.99 | [9] 1

OC(c1ccccc1)(c1ccccc1)C1CCNCC1 [Azacyclonol]
inactive: [1] 0.982 | [2] 0.999 | [3] 0.988 | [4] 0.967 | [5] 1 | [6] 1 | [7] 1.03 | [8] 1.01 | [9] 0.99

CCC1(c2cccc(O)c2)CCCCN(C)C1 (stereo not given) [Meptazinol hydrochloride]
inactive: [1] 0.961 | [2] 0.983 | [3] 0.948 | [4] 0.974 | [5] 0.994 | [6] 0.993 | [7] 0.982 | [8] 0.998 | [9] 1

C[N+]1([O-])[C@@H]2C[C@@H](OC(=O)[C@H](CO)c3ccccc3)C[C@H]1[C@@H]1O[C@@H]12 (stereo not given in full) [Scopolamin-N-oxide hydrobromide]
inactive: [1] 0.991 | [2] 0.992 | [3] 1.02 | [4] 1.07 | [5] 1.01 | [6] 1.04 | [7] 1.02 | [8] 1.02 | [9] 1.01

O=C1CC[C@@]2(O)[C@H]3Cc4ccc(O)c5c4[C@@]2(CCN3CC2CC2)[C@H]1O5 [Naltrexone hydrochloride dihydrate]
inactive: [1] 0.995 | [2] 1 | [3] 0.992 | [4] 1 | [5] 1.01 | [6] 0.994 | [7] 1.02 | [8] 0.993 | [9] 0.998
